Assay results published in PubChem BioAssay (NCI).
Compounds without any hit were thinned out: in the full panel of roughly 79,000, 15% have a hit. Values without a mark were called inactive. Activity calls are given as the source filed them. Rule as the data show it: active = growth inhibition above about 70%; inactive = the rest. Where a SMILES comes first, the peptide text is derived from it. Bridges are numbered along the chain shown (N, C = ends). [ ]: non-standard residue; d: D form. Aib = CC(C)(N)C(=O)O; βAla = NCCC(=O)O

Tests used:
[1] = NCI Yeast Anticancer Drug Screen. Data for the rad50 strain (AID 155);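 also: 0% = growth of vehicle-only cultures of the same strain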; settings: S. cerevisiae rad50 strain growth inhibition, hits give high values; at 50.0 µM unless noted
How it was run: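 Growth of the mutant yeast was measured after compound exposure and referenced to vehicle-treated cultures.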

[2] = NCI Yeast Anticancer Drug Screen. Data for the mec2-1 strain (AID 157); settings: S. cerevisiae mec2-1 strain, hits give high values; at 50.0 µM unless noted
How it was run: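 Yeast mec2-1 mutant treated with compound. Readout: growth inhibition vs vehicle controls.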

[3] = NCI Yeast Anticancer Drug Screen. Data for the sgs1 mgt1 strain (AID 161);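 also: 0% = growth of cultures given vehicle only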; settings: S. cerevisiae sgs1 mgt1 strain, hits give high values; at 50.0 µM unless noted
How it was run: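 Mutant yeast exposed to compound; growth scored against vehicle-only wells.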

[4] = NCI Yeast Anticancer Drug Screen. Data for the cln2 rad14 strain (AID 165);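 also: 0% = growth equal to vehicle treated cultures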; settings: S. cerevisiae cln2 rad14 strain, hits give high values; at 50.0 µM unless noted
How it was run: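 cln2 rad14 yeast strain; compound exposure; growth inhibition read vs vehicle controls.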

[5] = NCI Yeast Anticancer Drug Screen. Data for the bub3 strain (AID 167); settings: S. cerevisiae bub3 mutant strain, hits give high values; at 50.0 µM unless noted
How it was run: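 Whole-cell yeast assay. The mutant strain was incubated with compounds, and growth inhibition was determined by comparison with vehicle-treated cells.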

[6] = NCI Yeast Anticancer Drug Screen. Data for the mlh1 rad18 strain (AID 175); settings: S. cerevisiae mlh1 rad18 strain growth inhibition, hits give high values; at 50.0 µM unless noted
How it was run: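 Yeast w/ defined DNA-repair lesions; compound exposure; growth vs vehicle controls → % inhibition.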

Row | SMILES | growth inhibition [1] | growth inhibition [2] | growth inhibition [3] | growth inhibition [4] | growth inhibition [5] | growth inhibition [6]
1 | CC(C)(CO)NCC(C)(C)[N+](=O)[O-] | 8.5% | 2.25% | 14.6% | -9.2% | 6.95% | 6.7%
2 | O=C1OCCOCCOCCOCCOC(=O)c2cccc1n2 | -10.2% | 6.65% | 12.6% | 17.1% | 5.2% | 7.2%
3 | CC1(C)NC(=O)C(NC(=O)C(N)CC(=O)O)CCCCNC(=O)CCNC1=O (stereo not given) (H-DK[Aib][βAla]; lactam 2-C; configuration not given here) | -4.35% | -67.5% | -32.3% | -10.6% | 6.35% | -17.9%
4 | C[N+]1(Cc2csc(-c3ccc(Cl)cc3)n2)CCCC1 | -12.5% | -23.1% | 4.55% | 9.75% | -5.7% | -11.7%
5 | COc1cc(OC)c(C2SCC(=O)N2c2nnc(C(F)(F)F)s2)cc1OC (stereo not given) | 9.9% | 13.8% | 5.15% | 3.75% | 25.9% | 6.8%
6 | C=C1C(=O)O[C@@H]2C[C@@H](C)[C@@H]3C=CC(=O)[C@@]3(C)[C@@H](OC(=O)CCCC(=O)O[C@H]3[C@@H]4C(=C)C(=O)O[C@@H]4C[C@@H](C)[C@@H]4C=CC(=O)[C@]43C)[C@H]12 | 50.1% | 49% | 57.6% | 31.1% | 58% | 34.9%
7 | O=C(O)/C=C\C(=O)NNC(=O)/C=C\C(=O)O | 5.55% | -2.8% | -5.05% | -18.9% | 5.45% | -24.4%
8 | COc1ccc2c(c1)CCC1=C2CCC2(C)C1=CCS2(=O)=O (stereo not given) | 3.85% | -5.6% | -7.9% | 22.6% | 8.45% | -1.9%
9 | CCNc1cc(Cl)c(C(=O)O)cc1[N+](=O)[O-] | -8.8% | 20.9% | 15.3% | -22.7% | -8.75% | -8.65%
10 | Cc1cc(=O)n(-c2ccccc2)c(=O)[nH]1 | 1.2% | 1.95% | 1.5% | 1.2% | -4.25% | -12%
11 | CCCCCCCCCCCCCOc1ccc(S(=O)(=O)/N=C(\N)NC(N)=NCCCCCCCCCCCC)cc1 | 2.9% | 12.4% | -2.8% | -1.55% | -4.95% | 8.05%
12 | C/C=C(\C)c1cc(=O)c2c(C)cc3c(c2o1)C(OC)(OC(C)=O)c1c(O)c(C2CC(C)(N(C)C)C(OC(C)=O)C(C)O2)cc(C2CC(N(C)C)C(OC(C)=O)C(C)O2)c1C3=O (stereo not given) | -23.9% | -28.3% | -30.8% | 0.5% | -21.6% | -4.8%
13 | CCOc1ccccc1NC(=O)C(=O)C(C(=O)c1ccc2ccccc2c1)C1OC(=O)c2ccccc21 (stereo not given) | -4% | 4.35% | 13.6% | -50% | 12.5% | 0.45%
14 | CN1c2ccccc2C(=O)N2C(=O)CCC21C (stereo not given) | -38.9% | -15.4% | -20.7% | -14.2% | -13.4% | -11.1%
15 | Cc1cccc(Nc2nc(C)nc3[nH]cc(-c4ccccc4)c23)c1 | -14.7% | -12.6% | -10.9% | -53.2% | -15.5% | -7.95%
16 | COc1cc(CC(=O)C(=O)O)ccc1O | 0.85% | -2.95% | 4.35% | -14.7% | 2.2% | -1.95%
17 | CN(C)/C(N)=N\c1nc(O)cc(=O)[nH]1 | 6.7% | -19.6% | -0.05% | -0.6% | 10.7% | 10.1%
18 | Cc1cc(C)c2c(c1)CC(C)(C)CC2=O | 4% | -7.95% | -1.1% | 2.5% | -4.55% | -2.6%
19 | C1CSCCSCCS1 | 11.6% | 0.9% | 20.1% | 4.85% | 28% | -4.9%
20 | CC1=C(C(=O)Nc2ccccc2)C(c2ccc3c(c2)OCO3)C(C(=O)Nc2ccccc2)=C(C)N1 | 38.3% | 33.5% | 10.5% | 17.1% | 38.5% | 27.1%

Row | SMILES | growth inhibition [1] | growth inhibition [2] | growth inhibition [3] | growth inhibition [4] | growth inhibition [5] | growth inhibition [6]
21 | O=C1C2C3ON(c4ccccc43)C2C(=O)N1c1ccccc1 (stereo not given) | -0.65% | 21% | 15.4% | 2.4% | 3.6% | -3.55%
22 | COC(=O)C1CCOC(C)N1C(=O)OC(C)(C)C (stereo not given) | 2.9% | 0.75% | 6.4% | 11% | 13.2% | -34.5%
23 | COc1cccc(C(=O)C2N=NCC2c2ccccc2)c1 (stereo not given) | -17.4% | -5% | 2% | -15.2% | 61.5% | 29.9%
24 | CNNC(=O)C(O)C(C)(C)CO (stereo not given) | -4.45% | 8.5% | -4.3% | 20.1% | 6.5% | 9.8%
25 | O=c1c(-c2ccccc2)c[nH]c2ccccc12 | 26.7% | 16.6% | 20.9% | 8.45% | -10.9% | 44.5%
26 | COc1cc2c(cc1OC)C1C(C)c3ccc(OC)c(OC)c3CN1CC2 (stereo not given) | 0.65% | -43% | -3.25% | -0.95% | -29.6% | -8.6%
27 | CCc1ccccc1NC(=O)C(=O)CC(=O)c1sc(Nc2ccccc2Cl)nc1C | 6.25% | 6.15% | 26% | -16.6% | -2.65% | 15.1%
28 | COc1ccccc1C(=O)Oc1ccc(OC(=O)c2ccccc2OC)c(C(C)=O)c1 | 16.6% | -1.85% | 0% | 3.25% | 20.2% | 35.4%
29 | O=C(OC1CCC/C=C\CCCC1)c1ccc(Cl)cc1 (stereo not given) | 1.45% | -4.35% | -16.4% | -2.1% | -1.5% | 2.45%
30 | CCN(CC)C(=O)CCn1cc(F)c(=O)[nH]c1=O | -65.8% | -51% | -35% | 1.65% | -25.8% | -15.9%
31 | O=CC[C@]12CC(=O)OC(C=CC13OCCO3)C2 | 6.55% | -9.4% | -16.7% | 17.6% | 13.4% | 9.05%
32 | O=C(NC12CC3CC(CC(C3)C1)C2)C(=O)c1c[nH]c2ccc([N+](=O)[O-])cc12 | -17.4% | -25.1% | -50.6% | -9.85% | -15.1% | -31.9%
33 | COC1CN(C(C)(C)C)C1 | 2.65% | 6.15% | -1.2% | 2.65% | 6.6% | 0.95%
34 | COc1ccc2nc3cc([N+](=O)[O-])ccc3c(NCCCN(C)C)c2c1 | 7.05% | -1.9% | 45.4% | 20.9% | 8.25% | 5.4%
35 | O=C1/C(=C/c2ccc(Cl)cc2)CCC1CN1CCOCC1 (stereo not given) | 89.8% (active) | 92.2% (active) | 89.2% (active) | 92.3% (active) | 91.1% (active) | 92% (active)
36 | CCSC(=Nc1nc2ccc([N+](=O)[O-])cc2s1)SCC | 43.5% | 31.4% | 33.5% | 14.1% | 25.5% | 12.2%
37 | CCN(CC)OC(=O)/C=C/c1ccccc1 | 2.05% | 5.5% | -10.3% | 20.2% | -3.3% | -4.45%
38 | CC(C)COC(c1ccc2c(c1)OCO2)C(C)Br (stereo not given) | 34.5% | 39.5% | 22.4% | 0.3% | 48.5% | 58.5%
39 | N#CSc1ccc(NN)cc1 | 11.2% | -2.05% | 30.4% | -4.65% | 33.7% | 1.55%
40 | N#C/C(=C\c1ccc2ccccc2c1)C(=O)c1ccccc1 | 13.7% | -14.3% | -15.3% | 17.8% | -17.7% | -47.7%
